# Experimental data published in the supplement of paper PMC12632987.
# In all, about 4,500 sequences were measured (“median log2 fold change of GCK-ALFA target abundance (FLAG IP / Myc IP barcode read proportion)”: median about 0.078, lowest 2% from about -0.6 on). The entries come from a sample that favours the lowest values as a whole.
# B1: GBRAP_35_5545 (protein)
# chain: DFDEETVEMLLNTMEDIVLALPDVSPEEKLILARHLIDLAEKAIEEKPKNVELLKRGIEVLERAIEIVKASDLPEEEREELIERLEEVKEKFEKLLKENE
# B2: GBRAP_35_5547 (protein)
# chain: DPETETVEMLLNTMEDIVLALPDVSPEDLETLTKHLIDLANLAIEEKPKNKELLERLIKALEEAIKIVEASDLPEEVKAELLKELEKARKEAEKLLEKVK
# B3: GBRAP_35_5544 (protein)
# chain: MEEEETVEMLLNTMEDIVLALPDVSPEEQLILTKHLIKLAKLAIEEKPKNKELLKRGIEALKEAIKIVKESDLPEEEKEKLLKELEEAKEKFEKLLKKVE
# B4: GBRAP_128_3307 (protein)
# chain: MDEELLEEARELIERLKEADEEEAAELVREIAELLEKATPEEREEIAELFEEALKELSAEKLDVVADTLRELIPKATPETANVLADLQVEALNLAEEKEE
# B5: GBRAP_160_4379 (protein)
# chain: SEELKELKEEVKKLKEEFKEEAKDLSTAEVRTLAIGVLSEIAALVWSNEAVSEETKDKIMKIIDDAIAKIRANADASPEEIVAIVTEAFDKIIELIEKEE
# B6: GBRAP_125_3112 (protein)
# chain: NMEEILEALRIILKALGFDEEEIEEAVRLAREYGIKGTMIAAALALGWEEVAELLEKLSEEEVKEALLRTAEKIKENPELTPEEVKELLKEVLKEILEKK
# B7: GBRAP_11_2866 (protein)
# chain: NKEKLKEIAELLEKLIEVLERLLEEGVDNEELREEALKLAKEILELVKKYSDEADVKLAEYALELLEKAEEDPANAEQYVQEALAFARVLLGNVLLRIDE
# B8: GBRAP_52_6101 (protein)
# chain: AAAEAEALVERLLALVRAGREAEARAEAAALAAEMDEARLRVLTEALAARARAAAPEDLDAVWRLAELLADELEAAGWPDVLVDDLLAATAAALYERELA
# B9: GBRAP_128_3576 (protein)
# chain: SDEEILEKAKELIKKIIESDVEEAKKYAEELAKLLKEADPETREKIVELILEALPKLSVEKLEVLADVFREQRPKADPETANLLAEIEVEALNEAVEKEE
# B10: GBRAP_166_4948 (protein)
# chain: SLEEVIEETREFIRELAERMKTLNDEERLDALIEIAERLEEARKAGVSEEDLLELVREALELVKEAGGSVEQFVGALDMFVDLDEEELDKVAEIAEEVKA
# B11: GBRAP_137_3672 (protein)
# chain: MIDAKIEIEDGLAYAELTYKGSLEEAKKAAEIAEEIAGKIPGIAISTKVDEDGTLTIDLGGTLEQIMKFLKELAKALNVTINVTIKDLDTGETTKETIKA
# B12: GBRAP_160_4310 (protein)
# chain: KEELEALKKEVKEIFEEAKKLIEGETKEQQKAIVKVALGEVILLAFESPAITEEAEEKIAEIADEAIATLDANPDLTTEEIKKLLEEAEKKILELIEKLK
# B13: GBRAP_74_6571 (protein)
# chain: MEKYTKEMKAAAAAGDVKKAIKIVEEMIEKGIKKVSAEFLNALATIAEKHLPKATPEEQERFIDAASELVDLVLESEQDEETYKALNKLITALYEAELAR
# B14: GBRAP_57_6475 (protein)
# chain: MERLKAVEEAAERALALIDARAPREEILAAVRELAELLSEETLRDVLLIADPEAPEDLSKEEAIARLVALAAAYLDAGDYDGLRRLVELMLGTAEMDFEE
# B15: GBRAP_39_5697 (protein)
# chain: EREEEAEDTFSYLEAIGAKYQVEEKISLEEARERTRELAERFIKEHPEIAEVLKELLELAEKAGDLAILALLGLLLRAEEGTPLEEIKKDAELLIEYLKS
# B16: GBRAP_125_2965 (protein)
# chain: SEEEALEALAIIAKALGFDEDEVEEAVELARRFGLKKTLIALFLAEGYEEVADLVEKLTEEEAREVAKKLAEEIKKNPELTPEEVVELAKKLFEEVIAKK
# B17: GBRAP_80_6822 (protein)
# chain: MEEELEANLKALEAVDPEIAKIVREIVEIARELGVPLETLVRLAKAILELAKVDKEKARELAEELLEELREEREEGDREGALAELVDAESEALLEVEELE
# B18: GBRAP_184_5158 (protein)
# chain: KVLERTIEADNLEELKKKLKEIKEEAAKTKADLIVVLNLKELTKEMLETALSTLGEIKKEGLAPSITLLIENEMNDEQIDFALKLADEAGVTLVVAIPDE
# B19: GBRAP_160_4463 (protein)
# chain: KEEVKEAVEELRERVEEVLEDSENMSPEQILLAVAVEVGSSLLEWEEEGKISDEQAEILAKAIDELLRLAKEEKNASPEEAKKRAREIVEKAAKEILAAA
# B20: GBRAP_78_6736 (protein)
# chain: EIEELIDKALEELNRAARLAQQFPLEEQTELLDLIIDASTLLEEAEEEGFDLKLLEEALKKLKEALKLAKKLKTPLAEKLAKELEEAIKLVEKAIKLVKE
# B21: GBRAP_128_3567 (protein)
# chain: STAAAVAQARALLEAIKAGDAATRRAAAEALVALLAAADPETREAITAEILERLPELSAEDLEVLADVFRAARPAADPATAEALAEIQVEALNEREEKEE
# B22: GBRAP_35_5597 (protein)
# chain: DTDQLAVDSLIDMIEATIEGIPELPVDTLVSITNLLIKDAEELRKQLKNNVEALERIAKALEKLKEALKKHHGDNPKVQETIEKVEKAIKELKEQAKKAL
# B23: GBRAP_184_5329 (protein)
# chain: KTLEVHIENLPIEEIKKKVEEALKEAAAQGAALSIYIDASGYSIEEIKELIEYIGELAKKYGVKDVTLGIDKAVNEEEADILIEIADKYGIRLVLPLEDE
# B24: GBRAP_184_5332 (protein)
# chain: KTLEVHIENLPIEEIIKKVEEAAKKAAEEGADLLISIDASGYSIEEIIELIKKIGEIAKKYGVKNVTLGIDKEVNEEEADKLIEEADKYGIRLVLPLKDE
# B25: GBRAP_83_6990 (protein)
# chain: KEKITVAANGDDIEEAAEIVIDLTKEEGYEVDVEIIATKEDWEKVLEMVERLAEAGIETDITVLAEGITEEEAKEKQKELEEIAKEHGVNINVKVYAIEP
# B26: GBRAP_83_6970 (protein)
# chain: MEKVDVVTTPDHVEEAAEAARDLAEEEGYEVTVILVGSPEEVLKSAEIVAEKLKDIKNVSIRAAVRGVRKEEAEKTKKKLEEIGKKYGLKVEFDAELIEE
# B27: GBRAP_106_2555 (protein)
# chain: SEEEKFEKLIKESREEAEKEIADTRAWLAARRDQLTPEEIRAIETYTKKYLVAKILHKAIEAGFITKEEAEEILKEALSKTDFTPEEAVKFTLEKIKELY
# B28: GBRAP_160_4810 (protein)
# chain: KEKAEKLMEEARKDLLETAEASADLPIEDRARLLEAEGYTSILDFEEELNISDETEEELDEVVDDLVARLLANPDLSREEVLALVEEAVERMKEIVEKEV
# B29: GBRAP_160_4809 (protein)
# chain: MEKAEKLLEEARKDLLETAEASKDLPIEDRARLLEAEGYTSILDFEEELNISDETEEKLAQVVDDLVATLLANPDLSDEEVLALVEEAAEKMKEIVKEEV
# Target: GABARAP, O95166
# Test: median log2 fold change of GCK-ALFA target abundance (FLAG IP / Myc IP barcode read proportion) (log2 ratio); each designed protein is fused to an ALFA-tag nanobody in HEK293 cells to bring the named protein to FLAG-tagged glucokinase (GCK); Myc marks an untargeted standard; higher = target protein stabilised (more abundant)
# Settings: target protein: 3xFLAG-MCP-GCK-ALFA reporter; HEK293 landing pad (RPLP)
# Description: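 LABEL-seq trans screen in HEK293 landing-pad cells. Each de novo designed 100-aa effector handle, binding the indicated effector (E3 ligase, DUB or autophagy protein), is fused to a constant NbALFA target handle and induced with 2 ug/mL doxycycline. A FLAG-MCP-GCK-ALFA target and a Myc-MCP standard reporter were transfected, and after 48 h circRNA barcodes were recovered by anti-FLAG and anti-Myc IP and sequenced. The value is the median across barcodes (at least 3 per design) of log2(FLAG/Myc read-proportion ratio), with the two transfection replicates pooled. Negative values mean degradation and positive values mean stabilisation of the target.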
# Chain of GABARAP, O95166 (O95166 whole entry, the tested form may be a part): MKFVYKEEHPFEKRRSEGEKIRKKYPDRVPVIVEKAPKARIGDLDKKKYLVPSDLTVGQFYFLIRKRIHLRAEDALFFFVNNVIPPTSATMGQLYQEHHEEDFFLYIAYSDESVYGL
row,Binder,median log2 fold change
1,B1,0.127
2,B2,0.0216
3,B3,-0.612
4,B4,0.0926
5,B5,0.234
6,B6,-0.66
7,B7,-0.0773
8,B8,-0.279
9,B9,0.00207
10,B10,0.0139
11,B11,0.117
12,B12,-0.615
13,B13,-0.298
14,B14,0.257
15,B15,0.186
16,B16,-0.872
17,B17,-0.574
18,B18,-0.0197
19,B19,-0.697
20,B20,-0.0442
21,B21,0.197
22,B22,0.00193
23,B23,-0.086
24,B24,-0.598
25,B25,-0.0785
26,B26,0.197
27,B27,-0.507
28,B28,-0.669
29,B29,-0.35
